Structures are written as SMILES. Hit rate of the full screen: of about 1,200 compounds, about 480 (40%) were called active. The rule behind the calls is not given here. The set was probably picked from earlier hits. Not all results are given here. Measured potencies and affinities stand elsewhere.

The assay in a line: HepG2 cell cytotoxicity, dose response, cytotoxicity control, CellTiter-Glo luminescence, cherry-pick, set 2 (AID 743395). Conditions: HepG2 viability, CellTiter-Glo ATP luminescence, 72 h; series mostly up to 26 µM. A general note: Cellular ATP, detected with luciferase, serves as a proxy for viable cell number.
In the case of `COc1cc(C(=O)OCCc2cc3ccccc3c(=O)o2)cc(OC)c1OC`, the outcome was inactive.
The entry for `O=C1c2ccccc2C(=O)N1Cc1cnc(N2CCN(c3ccccc3)CC2)s1` is “inactive”; for `CCOC(=O)c1cnc(COc2ccc(OC)cc2)[nH]c1=O` it is “inactive”.
The entry for `S=C(NCCc1ccccc1)Nc1nccs1` is “inactive”; for `COc1ccc(NS(=O)(=O)c2cc(NC(=O)Cc3c(F)cccc3Cl)ccc2OC)cc1` it is “inactive”.
Then `CC1CN(S(=O)(=O)c2ccc(C(=O)N3CCc4ccccc43)cc2)CC(C)O1` (centres undefined), with “inactive”; and `O=S(=O)(c1ccc(Br)cc1)N1CCCc2ccccc21`, with “inactive”.
`C[C@H](CO)N1C[C@H](C)[C@H](CN(C)C(=O)c2ccc3c(c2)OCO3)Oc2cc(C#Cc3ccccc3F)ccc2S1(=O)=O`: the outcome was inactive.
Take `COc1ccc(C)cc1NC(=O)C(OC(=O)c1ccc(Cl)c(S(=O)(=O)N(C)c2ccccc2)c1)c1ccccc1` (centres undefined): the outcome was inactive.
The entry for `O=c1c(O)c(-c2cccs2)oc2ccc(Cl)cc12` is “inactive”; for `O=C(NCCCN1CCCC1=O)c1cc(S(=O)(=O)N2CCOCC2)c(Cl)cc1Cl` it is “inactive”.
Then `CC(C)Oc1ccc(S(=O)(=O)N2CCOCC2)cc1NC(=O)CCCSc1ccccc1`, with “inactive”.
The entry for `c1ccc2c(c1)N1CCCN=C1N2CCN1CCCCC1` is “inactive”.
Regarding `COc1ccc(NC(=O)N(C)C[C@@H]2Oc3cc(C#CCC(C)C)ccc3S(=O)(=O)N([C@H](C)CO)C[C@@H]2C)cc1`, the result was inactive.
The entry for `Cc1ccc(S(=O)(=O)N2CCOCC2)cc1NC(=O)CSc1nnc(COc2ccccc2F)n1N` is “inactive”; for `O=C(NCC(c1cccs1)N1CCOCC1)c1ccc(OCc2ccccc2)cc1` (centres undefined) it is “inactive”.
Consider `CCOC(=O)[C@H](CCc1ccccc1)N[C@@H](C)C(=O)N1[C@H](C(=O)O)C[C@@H]2CCC[C@@H]21`, for which the outcome was inactive.
Then `CCOc1ccc(NS(=O)(=O)c2cc(NC(=O)CCNC(=O)c3ccco3)ccc2OC)cc1`, with “inactive”.
Then `CC(=O)OCC(=O)NCCCOc1cccc(CN2CCCCC2)c1`, with “inactive”; and `Cc1c(C)c2c(OCC(=O)N3CCC(O)CC3)cc3c(c2oc1=O)CCC(C)(C)O3`, with “inactive”; and `CCOc1ccc(C(=O)N[C@H](C(=O)Nc2cccc(S(=O)(=O)N3CCCCC3)c2)C(C)C)cc1`, with “inactive”.
Then `CN(Cc1cccs1)C(=O)c1cccc(S(=O)(=O)N2CCCCCC2)c1`, with “inactive”.
On to `COC(CNC(=O)[C@H](Cc1ccccc1)N1Cc2ccccc2C1=O)OC`, for which the call was inactive.
Then `CC(C(=O)O)N(C(=O)c1ccccc1)c1ccc(F)cc1` (centres undefined), with “inactive”; and `O=C(NCCC1CCCCN1S(=O)(=O)c1cccs1)C(=O)Nc1ccc(F)cc1F` (centres undefined), with “inactive”.
Then `COc1ccc(NC(=O)C2CCCN2C(=O)Nc2cccc(F)c2)cc1` (centres undefined), with “inactive”.
The entry for `Cc1ccc(OCC(=O)Nc2ccc(CN3CCCCC3)cc2)c(C)c1` is “inactive”.
As for `N#CC(C#N)=C1C=C2C=C(N3CCOCC3)CCC2CC1` (centres undefined), the molecule was classed as inactive.
In the case of `CCN(CC)C1=CC2=CC(=C(C#N)C#N)CCC2CC1` (centres undefined), the result was inactive.
For `CC12CCC3c4ccc(O)cc4CCC3C1CCC2=O` (centres undefined), the outcome was inactive.
The entry for `C#C[C@]1(O)CC[C@H]2[C@@H]3CCc4cc(OC)ccc4[C@H]3CC[C@@]21C` is “inactive”; for `COc1cccc(C#Cc2ccc3c(c2)O[C@@H](CN(C)C(=O)c2ccccn2)[C@H](C)CN([C@@H](C)CO)S3(=O)=O)c1` it is “inactive”.
Then `O=C(O)COC(=O)Cc1ccccc1Nc1c(Cl)cccc1Cl`, with “inactive”; and `Cc1ccc(C(=O)Nc2cccc(C(F)(F)F)c2)cc1Nc1cnccn1`, with “inactive”.
With `CC(=O)c1cc(NC(=O)c2cccc(C(F)(F)F)c2)c(=O)oc1C`, the outcome was inactive.
Then `COCCNc1nc(Nc2ccc(C)cc2C)c2sccc2n1`, with “inactive”; and `Cn1cccc1C(=O)OCC(=O)NCc1ccc2c(c1)OCO2`, with “inactive”; and `CC(=O)NS(=O)(=O)c1ccc(NC(=O)CSc2ccc(Cl)cc2)cc1`, with “inactive”.
The entry for `CC(C)(C)C(=O)Nc1ccc(S(=O)(=O)NC2=NCCCCC2)cc1` is “inactive”; for `Cc1ccc(S(=O)(=O)Nc2cc(C)cc(CCNC=O)c2C)cc1` it is “inactive”.
The entry for `Cc1cc(O)cc2c1C1CCC3(C)C(=O)CCC3C1C=C2` (centres undefined) is “inactive”.
For the molecule `COc1ccc(-c2oc3ccc(-c4cc(OC)c(OC)c(OC)c4)cc3c2C#Cc2ccccn2)cc1`, the molecule was classed as inactive.
For `COc1ccc(CCn2c(NN=C(C)C)nc3c2c(=O)[nH]c(=O)n3C)cc1`, the molecule was called inactive.
For the molecule `CCCCNC(=O)CSc1nc2ccc(C)cc2[nH]1`, the result was inactive.
Then `COC(=O)c1ccc(C(=O)NC2CCCc3c2cnn3-c2cc(F)cc(F)c2)nc1` (centres undefined), with “inactive”.
The entry for `COC(=O)C1=CN(c2ccc3c(c2)OCO3)C(N)=C(C#N)C1c1cccc(F)c1` (centres undefined) is “inactive”; for `COc1cccc(NC(=O)c2cnc(SCC(=O)NCc3ccc4c(c3)OCO4)n(C)c2=O)c1` it is “inactive”.
Then `C/C=C/c1ccc([C@@H]2[C@H](CO)N3CCCCN(S(=O)(=O)c4ccccc4)C[C@@H]23)cc1`, with “inactive”.
On to `O=C(Nc1ccccc1)N1C[C@H]2[C@@H](c3ccccc31)[C@H](CO)N2C(=O)c1ccccn1`, for which the outcome was inactive.
As for `OC[C@@H]1[C@@H](c2ccc(C#CC3(O)CCCC3)cc2)[C@H]2CN(Cc3ccccc3F)CCCCN12`, the molecule was called inactive.
The entry for `O=C(Nc1ccc(F)cc1)N1CCCCN2[C@H](C1)[C@H](c1ccc(-c3cccc(F)c3)cc1)[C@@H]2CO` is “inactive”; for `CCOc1ccc(NC(=O)CN(c2ccc([N+](=O)[O-])cc2)S(=O)(=O)c2ccccc2)cc1` it is “inactive”; for `Cc1ccc(NC(=O)Cc2nc(-c3c[nH]c(C(=O)N4CCCC4)c3)cs2)c(C)c1` it is “inactive”.
The entry for `O=S(=O)(Cc1ccccc1)N1CCCCN2[C@H](C1)[C@@H](c1ccc(C#Cc3ccccc3)cc1)[C@@H]2CO` is “inactive”; for `COc1ccc(C#Cc2ccc([C@H]3[C@H]4CN(C(=O)c5ccncc5)CCCCN4[C@H]3CO)cc2)cc1` it is “inactive”.
In the case of `OC[C@H]1[C@H](c2ccc(C#CC3(O)CCCC3)cc2)[C@H]2CN(Cc3ccccc3F)CCCCN21`, the result was inactive.
The entry for `C[C@]12C=CC(=O)C=C1CC[C@@H]1C2[C@@H](O)C[C@@]2(C)C1CC[C@]2(O)C(=O)COC(=O)CCC(=O)O` (some centres undefined) is “inactive”.
Then `Nc1nn(-c2ccccc2)c(N)c1N=Nc1cccc(F)c1`, with “inactive”; and `CCN(C(=O)COc1ccc2ccc(=O)oc2c1)C1CCCCC1`, with “inactive”.
As for `CC(C)Nc1nc(Nc2ccc(Cl)cc2F)c2sccc2n1`, the call was inactive.
Then `COc1cc(C(=O)N2CCC(C(N)=O)CC2)ccc1OCc1c(C)noc1C`, with “inactive”.
The entry for `Cc1noc(C)c1COc1ccc(C(=O)N2CCN(S(=O)(=O)c3ccc(F)cc3)CC2)cc1` is “inactive”; for `CCOC(=O)c1c(NC(=O)CN2C(=O)NC3(CCC(C)CC3)C2=O)sc(C)c1CC` (centres undefined) it is “inactive”; for `CC(Oc1ccccc1Cl)C(=O)Nc1ccc(S(=O)(=O)Nc2nccs2)cc1` (centres undefined) it is “inactive”.
The entry for `CCCCCCCCCC(=O)OCC(O)CO` (centres undefined) is “inactive”; for `O=C(CSc1nnc(Cn2c(=O)sc3ccccc32)n1-c1ccccc1)NCc1ccco1` it is “inactive”.
Turning to `Cc1cccc(COc2ccccc2C(=O)NC2CCC(O)CC2)c1` (centres undefined), the call was inactive.
For `Cc1csc2sc(-c3ccnc(SCC(=O)NCc4ccccc4)n3)c(C)c12`, the outcome was inactive.
Then `CC(C)C#Cc1ccc([C@@H]2[C@@H](CO)N3C(=O)CN(S(=O)(=O)c4ccccc4)C[C@@H]23)cc1`, with “inactive”; and `CCC(=O)N1[C@H](CN(CC)C(C)=O)[C@@H](c2ccc(-c3ccccc3)cc2)[C@@H]1CO`, with “inactive”.
Then `CN(C[C@@H]1N[C@H](CO)[C@H]1c1ccccc1)C(=O)c1ccccn1`, with “inactive”.
The entry for `CNC(=O)CC1C(=O)N(c2ccc(F)cc2)C(=S)N1NC(=O)c1ccc(Cl)cc1` (centres undefined) is “inactive”; for `C[C@@H]1CN([C@@H](C)CO)C(=O)c2cccc(NC(=O)NC3CCCCC3)c2O[C@@H]1CN(C)Cc1ccc(Cl)c(Cl)c1` it is “inactive”; for `C[C@H]1CCCCO[C@H](CN(C)C(=O)Nc2ccc(C(F)(F)F)cc2)[C@@H](C)CN([C@@H](C)CO)C(=O)c2cc(NC(=O)Nc3ccc(F)cc3)ccc2O1` it is “inactive”.
As for `C[C@H](CO)N1C[C@H](C)[C@@H](CN(C)C(=O)Nc2ccc(C(F)(F)F)cc2)OCCCC[C@H](C)Oc2ccc(NC(=O)Nc3ccc(F)cc3)cc2C1=O`, the result was inactive.
The entry for `C[C@H]1CCCCO[C@@H](CN(C)C(=O)C2CCCCC2)[C@@H](C)CN([C@@H](C)CO)C(=O)c2cc(NC(=O)Nc3ccc(C(F)(F)F)cc3)ccc2O1` is “inactive”.
Turning to `C[C@H]1CCCCO[C@@H](CN(C)C(=O)Nc2ccc(C(F)(F)F)cc2)[C@@H](C)CN([C@@H](C)CO)C(=O)c2cc(NC(=O)Nc3ccc(F)cc3)ccc2O1`, the outcome was inactive.
Then `C[C@H]1CCCCO[C@@H](CN(C)C(=O)Nc2ccc(C(F)(F)F)cc2)[C@@H](C)CN([C@@H](C)CO)C(=O)c2cc(NC(=O)Nc3ccc4c(c3)OCO4)ccc2O1`, with “inactive”.
Then `C[C@H]1CN([C@@H](C)CO)S(=O)(=O)c2ccc(/C=C/c3ccccc3)cc2O[C@@H]1CN(C)C(=O)Nc1ccc(F)cc1`, with “inactive”.
The entry for `Cn1cnc2nc[nH]c2c1=S` is “inactive”; for `Cc1ccc(NC(=O)COc2ccc(Br)cc2CO)cc1S(=O)(=O)N1CCOCC1` it is “inactive”.
Turning to `CCc1nc(C)cn1S(=O)(=O)c1ccc2c(c1)OCCO2`, the molecule was called inactive.
Then `COC(=O)c1[nH]c2c(c1C)C(=O)CC(c1cccc(OC)c1)C2` (centres undefined), with “inactive”.
In the case of `CCCCC(=NCCc1c(C)[nH]c2ccccc12)C1=C(O)CC(c2ccccc2)CC1=O` (centres undefined), the molecule was called inactive.
In the case of `O=C(Cc1ccccn1)NCC[C@H]1CC[C@@H](NC(=O)Nc2ccc(C(F)(F)F)cc2)[C@@H](CO)O1`, the outcome was inactive.
For the molecule `Cc1ccc(S(=O)(=O)N(Cc2cc3ccccc3[nH]c2=O)c2cccc(C)c2)cc1`, the outcome was inactive.
Then `C=CC(C)(C)c1[nH]cnc1/C=C1\NC(=O)C(C(C)C)NC1=O` (centres undefined), with “inactive”; and `O=C(Cc1ccc(Cl)cc1)OCC(=O)c1ccc[nH]1`, with “inactive”; and `Cc1ccc(CN(C)CC(=O)Nc2cccc([N+](=O)[O-])c2)o1`, with “inactive”.
For `CCCCN(C(=O)c1cc(S(=O)(=O)N2CCCCC2)ccc1Cl)c1c(N)n(CC(C)C)c(=O)[nH]c1=O`, the call was inactive.
For `CN1C(=O)c2cc(NC(=O)Cc3ccccc3)ccc2OC[C@@H]2O[C@H](CC(=O)NCc3ccc(Cl)cc3)CC[C@H]21`, the call was inactive.
Then `O=C(C[C@H]1CC[C@@H]2[C@H](COC[C@@H](O)CN2S(=O)(=O)c2ccccc2)O1)Nc1ccc(-c2ccccc2)cc1`, with “inactive”.
Then `COc1ccc(NC(=O)CSc2nnc(Cc3cccs3)n2C)cc1`, with “inactive”.
Consider `CCCCn1cnc2c(c(CC#N)nn2-c2ccccc2)c1=N`, for which the molecule was classed as inactive.

Values taken from PubChem BioAssay AID743395 (Broad Institute, 2014).
